High-throughput results (PubChem BioAssay)
Rows were chosen to be rich in hits. Some 3.4% of all compounds tested hit in one or more screens of this group.
TEAD-YAP inh: TEAD-YAP interaction inhibition; AID 1259422; inhibition, % at 9.12 µM; 640,000 tested, 1.4% active; HEK-TIYL cells, TEAD-Gal4/YAP UAS-luciferase luminescence; in the data active = inhibition above about 32%;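 also: 0% = median of test compound wells and 100% = reference inhibitor wells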
MITF primary: human MITF inhibition, primary screen; O75030; AlphaScreen MITF homodimerization, bead proximity signal; inhibition, % at 2.6 µM; 650,000 tested, 0.91% active; in the data active = inhibition above about 50%;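 also: 0% = vehicle wells with protein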
GPR151 ag: activators of human GPR151; Q8TDV0; PathHunter beta-arrestin GPR151 cells, luminescence; activation, % at 11.2 µM; 650,000 tested, 1% active; AID 1508602; in the data active = activation above about 4.9%;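 also: 0% = median of compound wells and 100% = cells with positive control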
Target sequence (Q8TDV0 whole entry, looked up): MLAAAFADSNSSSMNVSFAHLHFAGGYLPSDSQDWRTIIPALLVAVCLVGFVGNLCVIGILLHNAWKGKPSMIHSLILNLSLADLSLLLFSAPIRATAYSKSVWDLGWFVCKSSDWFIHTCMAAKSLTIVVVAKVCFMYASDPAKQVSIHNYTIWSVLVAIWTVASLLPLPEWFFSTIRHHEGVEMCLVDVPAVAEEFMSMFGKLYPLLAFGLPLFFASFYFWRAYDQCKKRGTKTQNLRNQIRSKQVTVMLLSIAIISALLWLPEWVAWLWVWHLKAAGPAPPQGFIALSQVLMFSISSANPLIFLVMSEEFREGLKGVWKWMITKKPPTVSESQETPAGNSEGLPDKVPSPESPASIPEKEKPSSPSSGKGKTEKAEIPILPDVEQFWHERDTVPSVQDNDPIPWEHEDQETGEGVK
FBW7 act: activators of human E3 ligase FBW7 | AID 1259310 | AlphaScreen FBW7–phospho-cyclin E peptide binding, activator screen | normalized activity (activation), % at 26.1 µM | 650,000 tested, 0.13% active | Q969H0; in the data active = normalized activity above about 1.9%;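 also: purified mutant Fbw7 with reduced substrate affinity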
GPR151 conf act: human GPR151 activation, confirmation screen. shares compounds with GPR151 ag. GPR151 PathHunter beta-arrestin cells, luminescence, 90 min; % of EA-reagent control over plate median. activation, % at 11.2 µM. 6,700 tested, under 10 active. AID 1508609;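 active = mean percent activation across replicates above the confirmation screen cutoff of 4.91%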
GPR119 counter: GPR119 activation, counter-screen for GPR151 activators; shares compounds with GPR151 ag; GPR119 PathHunter beta-arrestin cells, luminescence, 90 min; 0 = compound-well median, 100 = enzyme-acceptor control; activation, % at 11.2 µM; 6,700 tested, 0.3% active; AID 1508611;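 active = mean percent activation in the counterscreen above 29.09%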;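 also: counterscreen on off-target GPR119 to flag nonselective hits from the GPR151 activator screen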
* marks the source's active call; other numbers are inactive results; · = not tested or not shown.

SMILES	TEAD-YAP inh	MITF primary	GPR151 ag	FBW7 act	GPR151 conf act	GPR119 counter
CC(C)(C)N1CC(CO)OC1c1ccccc1 (stereo unspecified)	2	12	4.9*	0	-1	-5
CCN(CC)S(=O)(=O)c1ccc(C(=O)Nc2nnc(C3=COCCO3)o2)cc1	-4	26	1	0	·	·
CC(Oc1ccc2c3c(c(=O)oc2c1)CCCC3)C(=O)O (stereo unspecified)	7	-1	0	0	·	·
COc1ccc(Cn2nccc2N)cc1OC	-2	2	14*	0	2	7
NNC(=O)c1ccc(NC(=O)c2ccccc2)cc1	5	15	0	0	·	·
O=c1c2c3c(sc2ncn1/N=C/c1ccc(O)c(O)c1O)CCCC3	-7	58*	5.4*	0	-1	-10
Cc1ccc(N2NC3(CCCCCC3)NC2=S)cc1	-3	7	0	0	·	·
O=C(CSc1nc2ccccc2o1)Nc1ccccc1C(F)(F)F	-17	10	5.2*	0	2	5
CCN(C(=O)c1ccc([N+](=O)[O-])cc1Cl)c1ccccc1C	-2	8	8.6*	0	-1	-9
O=C1NC(=O)C(=Cc2ccc(OC(=O)c3ccccc3Cl)cc2)C(=O)N1	-3	-10	5.5*	-1	0	3
CC(NC(=O)Cc1ccc(F)cc1)c1ccccc1 (stereo unspecified)	-4	-7	3	0	·	·
O=C(CNCCCO)Nc1ccccc1N1CCCCCC1	-4	22	-1	1	·	·
COc1ccc2cc(C(=O)Nc3ccccc3C)c(=N)oc2c1	-40	11	5.0*	0	0	-7
COc1ccccc1-n1c(CNC(=O)c2cccs2)nnc1SCC(=O)Nc1cccc(C)c1	6	13	-1	0	·	·
Clc1ccc(-n2ncc3c(N4CCN(c5ccc(Cl)c(Cl)c5)CC4)ncnc32)cc1	9	10	0	0	·	·
Cc1ccc(/C=N/Nc2nnc(Cc3ccccc3)c(=O)[nH]2)o1	7	12	1	0	·	·
O=C(CSc1nc2ccccc2[nH]1)Nc1cccc(O)c1	-10	-6	1	0	·	·
CCc1ccccc1NC(=O)COc1ccc(C#N)cc1	-6	15	7.5*	1	1	4
CN(C(=O)COC(=O)c1c[nH]c(=O)[nH]c1=O)C1CCCCC1	6	5	2	0	·	·
O=S(=O)(N/N=C/c1cccc(Cl)c1)c1ccc(Cl)cc1	-9	15	5.2*	0	-2	-6
COc1cccc(CC(=O)N2CCc3nnc(CNC(=O)CCc4cccnc4)n3CC2)c1	-2	2	5.7*	0	0	5
Cc1ccccc1NS(=O)(=O)c1ccc(-c2ccc(-n3cnnn3)cc2)cc1	-13	-1	5.7*	0	1	12
C=CCN1C(=O)/C(=c2\sc3nc(-c4ccccc4OC(C)=O)nn3c2=O)c2ccccc21	-7	-9	0	0	·	·
O=C(O)c1ccccc1-c1ccccc1C(=O)NC1CS(=O)(=O)CC1O (stereo unspecified)	-11	-14	5.1*	0	2	16
O=C1CC(c2cccc([N+](=O)[O-])c2)Oc2ccc3ccccc3c21 (stereo unspecified)	2	-3	1	0	·	·
SMILES	TEAD-YAP inh	MITF primary	GPR151 ag	FBW7 act	GPR151 conf act	GPR119 counter
CCOc1ccc(CCNS(=O)(=O)c2ccc3c(c2)OCCN3C(C)=O)cc1OCC	4	10	5.2*	1	0	-7
COc1cccc(NC(=O)CN(C2=NC3CS(=O)(=O)CC3S2)c2ccccc2F)c1 (stereo unspecified)	4	4	5.0*	0	0	-7
COc1ccc(C)cc1S(=O)(=O)n1c(C)nc2ccccc21	-14	-1	-1	0	·	·
COc1ccc(CN2CCN(Cc3cccc(Br)c3)CC2)cc1OC	-5	40	0	0	·	·
O=C1C2C3C=CC(C3)C2C(=O)N1c1ccc(Cl)cc1F (stereo unspecified)	1	-2	1	0	·	·
C=C(C)c1cccc(C(C)(C)NC(=O)Nc2ccc3[nH]c(=O)[nH]c3c2)c1	-4	0	3	0	·	·
O=C(CC(NCc1ccccn1)C(=O)O)Nc1cccc([N+](=O)[O-])c1 (stereo unspecified)	-3	43	-1	0	·	·
CCCN(CCC)C(=O)c1c(NC(=O)c2cccnc2)sc2c1CCCCC2	-5	-4	0	0	·	·
O/N=C1\CCCc2nn(-c3ccc(Cl)c(Cl)c3)nc21	-15	14	2	0	·	·
C#CCN(CC#C)c1cccc(Cl)c1	-3	11	8.2*	0	-1	-6
O=C(N/N=C/c1ccccn1)c1ccc([N+](=O)[O-])cc1Cl	-5	27	2	-1	·	·
O=C(/C=C/c1ccc([N+](=O)[O-])cc1)Nc1ccccc1Cl	-10	-18	7.4*	0	-2	-12
CC(C)c1ccc(-n2cc(-c3ccc(C(=O)N4CCCC4)cn3)cn2)cc1	19	8	6.2*	0	0	7
Cc1ccc(OCC(=O)OCc2c(C)noc2C)cc1C	7	-3	8.0*	0	0	4
N#Cc1ccc(NC(=O)CCCc2ccccc2)cc1	-81	8	5.1*	0	0	-8
COc1ccc(S(=O)(=O)CCC(=O)Nc2ccccc2Br)cc1	-9	3	9.4*	0	0	-4
CS(=O)(=O)NN1C(=O)c2ccccc2NC1c1ccco1 (stereo unspecified)	3	10	0	0	·	·
COc1ccc2c(CNC3CCCC(C)C3C)c(C(=O)O)n(Cc3ccc(C)cc3)c2c1 (stereo unspecified)	11	10	4.9*	0	0	0
COc1ccc(CCc2nnc(CCC(=O)NCc3ccccc3F)o2)cc1	-47	-26	0	0	·	·
Clc1ccc(SCCN2CCNCC2)cc1	11	31	0	0	·	·
OCc1ccccc1OCc1cccc2ccccc12	-16	6	5.3*	0	0	8
CCOC(=O)c1ccc(NC(=O)c2cccc(Cl)c2)cc1	-54	-11	-1	0	·	·
N#Cc1cccc(NC(=O)Cc2ccccc2)c1	4	18	7.6*	0	0	-4
Cc1ccc(C(C)C)c(OCC(N)=O)c1	3	11	-1	0	·	·
CN(C)c1cccc(Nc2cc(NC3CC3)ncn2)c1	-7	2	1	0	·	·
Cc1ccc(C)n1-c1ccc(Cl)cc1C(=O)O	8	70*	7.7*	-1	-1	-9
